Values joined by “and” are separate entries in the source; they are usually repeats but may differ in a detail not shown here. Equal values may be shown once. Results filed as inconclusive are left out. Active and inactive are the calls of the source. Unless noted, calls follow the shape of the dose curve; as a rule, active = well fitted activation curve with a large enough effect; inconclusive = small, poorly fitted or top-dose-only effect; inactive = flat fitted curve, though single readings scatter.
How the values were obtained:
[1] = S16 Schwann cell PMP22 intronic element beta-lactamase assay (AID 624044; calls by dose curve;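 also: 0% = DMSO and -100% = potassium clavulanate positive control; nearly all actives have a fitted effect of over 15% in size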); details: S16 rat Schwann cells, PMP22 element beta-lactamase FRET, 24 h; series mostly up to 38.3 µM
Outline: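 Beta-lactamase reporter under a PMP22 intronic regulatory element in stable S16 rat Schwann cells; 24 h compound exposure. 460 nm blue signal normalized between DMSO (0%) and potassium clavulanate, with 535 nm FRET tracking viability; curves classed by r2 and response.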

[2] = qHTS assay for small molecule activators of the p53 signaling pathway (AID 651743; active = well fitted activation curve with a large enough effect in the signal ratio, not every such curve was filed as active; the % refers to the signal ratio; also: % of control where 0% means no effect); details: HCT-116 p53RE-bla, beta-lactamase FRET ratio, 16 h; stronger effect = higher value
Outline: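 Following 16 hours of compound exposure at 37 C, HCT-116 cells bearing the p53RE-bla reporter were loaded with LiveBLAzer B/G FRET substrate for 2 hours at room temperature and fluorescence intensity was recorded.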

[3] = qHTS assay for small molecule activators of the nuclear factor-kappa B (NF-kB) signaling pathway (AID 651749; active = well fitted activation curve with a large enough effect in the signal ratio; the % refers to the signal ratio; also: % of control where 0% means no effect); details: NF-kB-bla ME-180 cells, beta-lactamase FRET ratio, 16 h; stronger effect = higher value
Outline: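 In this qHTS format, compounds acting as activators increase NF-kB-driven beta-lactamase in ME-180 cells, measured as disrupted FRET after 16 hr exposure at 37C and 5% CO2.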

[4] = target: Tumor necrosis factor (Homo sapiens) (UniProt P01375); test: qHTS assay to identify small molecules that stimulate Tumor Necrosis Factor-alpha (TNF-alpha) secretion (AID 651757; active = well fitted curve in the direction sought with a large enough effect in the signal ratio; the % refers to the signal ratio; also: 0% is about no effect); details: Human cells, HTRF 665/615 ratio; series mostly up to 92.2 µM
Outline: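 Human monocytic THP-1 cells are plated, treated with compound and held at 37 C for 17 hrs. Labeled anti-TNF-alpha antibody mixture is then added; after 3 hr at room temperature, TR-FRET signal reports secreted TNF-alpha.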

[5] = qHTS assay for environmental chemicals that activate the Aryl hydrocarbon Receptor (AhR) signaling pathway (AID 651777); details: 1A2-DRE human hepatoma cells, luciferase, 24 h; stronger effect = higher value; also: % of control where 0% means no effect; nearly all actives have a fitted effect of over 15% in size
Outline: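 Human hepatoma 1A2-DRE cells stably carrying a DRE/CYP1A2 promoter–luciferase reporter, 1,200 cells/well, exposed to compound 24 hr at 37 C. Luciferase read by One-Glo luminescence after 30 min at room temperature; increased signal marks AhR activation.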

[6] = target: Peroxisome proliferator-activated receptor alpha (Homo sapiens) (UniProt Q07869); test: qHTS assay for small molecule agonists of the peroxisome proliferator-activated receptor alpha (PPARalpha) signaling pathway (AID 651778); details: PathHunter PPARalpha complementation, chemiluminescence, 6 h; stronger effect = higher value; also: % of control where 0% means no effect
Outline: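 Enzyme-fragment complementation assay in which ligand-bound PPARalpha translocates and forms an active enzyme that generates chemiluminescence. Cells were plated overnight, exposed to compound for 6 hr at 37 C, and then given detection reagent for 60 min at room temperature.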

[7] = qHTS assay for small molecule agonists of the antioxidant response element (ARE) signaling pathway (AID 651741; active = well fitted activation curve with a large enough effect in the signal ratio; the % refers to the signal ratio; also: % of control where 0% means no effect); details: HepG2 ARE-bla reporter, beta-lactamase FRET ratio, 16 h; series mostly up to 96 µM
Outline: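 Stably integrated ARE-beta-lactamase reporter HepG2 cells; 16 h compound incubation, 37 C; LiveBLAzer FRET substrate 2 h at room temperature; fluorescence intensity.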

[8] = qHTS assay to identify small molecules that stimulate interleukin-8 (IL-8) secretion (AID 651758; active = well fitted activation curve with a large enough effect in the signal ratio; the % refers to the signal ratio; also: 0% is about no effect); details: HTRF ratio (665/615); series mostly up to 92.2 µM
Outline: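 Compounds are added to THP-1 cells (2000 per well) and left 16 hrs at 37 C. A labeled anti-IL-8 antibody pair is then added, and IL-8 secretion is measured by time-resolved FRET after 1-3 hrs at room temperature.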

[9] = qHTS assay for small molecule disruptors of the mitochondrial membrane potential - 5 hr assay (AID 651755; calls by dose curve; also: % is scaled to controls: 0 for no effect and ±100 for the full control effect; nearly all actives have a fitted effect of over 40% in size); details: JC-1-type ratio dye; series mostly up to 92.2 µM
Outline: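 Read-out: ratiometric Mito-MPS fluorescence, green monomer (ex 490/em 535) vs red mitochondrial aggregate (ex 540/em 590). HepG2 cells treated 5 hr at 37C before 30 min dye loading.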

Sequence of Peroxisome proliferator-activated receptor alpha (Homo sapiens) (Q07869 whole entry, looked up, the tested form may be a part): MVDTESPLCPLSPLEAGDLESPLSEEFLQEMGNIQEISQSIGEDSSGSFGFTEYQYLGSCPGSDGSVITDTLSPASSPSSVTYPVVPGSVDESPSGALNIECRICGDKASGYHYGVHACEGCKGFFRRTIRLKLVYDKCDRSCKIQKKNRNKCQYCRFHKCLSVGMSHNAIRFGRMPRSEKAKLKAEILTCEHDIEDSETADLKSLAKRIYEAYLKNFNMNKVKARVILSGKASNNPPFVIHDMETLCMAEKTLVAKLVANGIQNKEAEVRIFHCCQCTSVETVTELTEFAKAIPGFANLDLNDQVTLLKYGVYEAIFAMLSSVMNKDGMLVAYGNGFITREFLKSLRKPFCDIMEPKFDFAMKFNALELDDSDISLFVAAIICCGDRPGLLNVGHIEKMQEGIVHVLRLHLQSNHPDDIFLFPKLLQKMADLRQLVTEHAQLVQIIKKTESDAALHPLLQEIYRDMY
Sequence of Tumor necrosis factor (Homo sapiens) (P01375 whole entry, looked up): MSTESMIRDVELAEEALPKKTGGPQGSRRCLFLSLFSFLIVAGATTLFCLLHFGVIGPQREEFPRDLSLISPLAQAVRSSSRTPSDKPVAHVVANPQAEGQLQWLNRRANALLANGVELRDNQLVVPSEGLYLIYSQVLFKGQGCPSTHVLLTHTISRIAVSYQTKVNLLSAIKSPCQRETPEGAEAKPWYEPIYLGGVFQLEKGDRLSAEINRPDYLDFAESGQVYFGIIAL

CC(=O)Oc1cccc(O)c1
inactive: outcome [1]

CC(=O)Nc1ccc(C(=O)O)cc1
inactive: activation [2] -0.0847% | activation [3] -1.2% | outcome [4] | activation [5] 0.454% | max response [6] -0.167%

CCCNC(C)(C)COC(=O)c1ccccc1
inactive: outcome [1]

CC(=O)OCC(COC(C)=O)OC(C)=O
inactive: Potency [7] | activation [3] 0.2% and 0.487% | outcome [4] | outcome [8] | activation [5] 1.18% and -0.878% | max response [6] 0.869% and -1.48%

CCN(CC)C(=O)c1cccc(C)c1
inactive: outcome [1] | Potency [7] | Potency [9] | outcome [4] | outcome [8] | activation [5] -1.83% and 2% | max response [6] -2.42% and -0.716%
